{"source": "PubChem BioAssay AID493049", "about": "(Broad Institute, 2011)", "note": "Potency and affinity values are given separately. A number with no mark means an inactive call.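 How the source made its calls: active means viability loss with half-max dose at or under ten times the top valid dose tested; inconclusive means flat 30 to 70% loss, or poor curve fit; inactive means flat within 30%, weak potency, or gain.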", "data": [{"experiment": "DRD BJ cell killing, Ras synthetic lethality – DRD BJ fibroblasts, HRASV12, dry powder, dose response (AID 493049)", "conditions": "DRD engineered BJ fibroblasts (HRASV12) viability, Alamar Blue, 48 h; series mostly up to 45 µM; activity change, negative = viability loss: at the top concentration", "values": [{"smiles": "CCC(=O)N(c1ccc(OC)c(Cl)c1)C(C(=O)NCCc1ccccc1)c1cccs1", "note": "(stereo unspecified)", "activity change, negative = viability loss": "-1.22%"}, {"smiles": "COCC(=O)N(c1ccc(OC)c(Cl)c1)C(C(=O)NCCc1ccccc1)c1cccs1", "note": "(stereo unspecified)", "activity change, negative = viability loss": "-0.438%"}, {"smiles": "COc1ccc(N(C(=O)CO)C(C(=O)NCCc2ccccc2)c2cccs2)cc1Cl", "note": "(stereo unspecified)", "activity change, negative = viability loss": "2.17%"}, {"smiles": "COc1ccc(N(C(=O)CSc2ncccn2)C(C(=O)NCCc2ccccc2)c2cccs2)cc1Cl", "note": "(stereo unspecified)", "activity change, negative = viability loss": "-2.6% [at 38 µM]"}, {"smiles": "O=C(c1[nH]ncc1[N+](=O)[O-])N1CCN(C(c2ccccc2)c2ccccc2)CC1", "activity change, negative = viability loss": "-3.84%"}, {"smiles": "COc1ccc(N(C(=O)[C@@H](C)Cl)C(C(=O)NCCc2ccccc2)c2cccs2)cc1Cl", "note": "(stereo partly specified)", "activity change, negative = viability loss": "-1.66%"}]}]}
